Test results taken from PubChem BioAssay (NCI).
This is part of a sample that, as a whole, favours compounds with a hit. Of some 79,000 tested, about 15% had one in any assay. No stated cut-off is given here; in the data, active means growth inhibition above about 70%; inactive means the rest.

Legend:
[1] = NCI Yeast Anticancer Drug Screen. Data for the rad50 strain (AID 155);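 further: 0% = growth of vehicle-only cultures of the same strain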; settings: S. cerevisiae rad50 strain growth inhibition; at 50.0 µM; stronger effect = higher value
Method in brief: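 Growth of the mutant yeast was measured after compound exposure and referenced to vehicle-treated cultures.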

[2] = NCI Yeast Anticancer Drug Screen. Data for the mec2-1 strain (AID 157); settings: S. cerevisiae mec2-1 strain, at 50.0 µM, stronger effect = higher value
Method in brief: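 Cells of the genetically defined mec2-1 yeast strain are incubated with test compound. Inhibition of growth is calculated against vehicle-treated controls.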

[3] = NCI Yeast Anticancer Drug Screen. Data for the sgs1 mgt1 strain (AID 161);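 further: 0% = growth of cultures given vehicle only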; settings: S. cerevisiae sgs1 mgt1 strain, at 50.0 µM, stronger effect = higher value
Method in brief: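 Inhibition of yeast growth, normalised to vehicle-treated controls, is reported for a strain bearing genetic alterations in DNA damage repair.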

[4] = NCI Yeast Anticancer Drug Screen. Data for the cln2 rad14 strain (AID 165);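 further: 0% = growth equal to vehicle treated cultures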; settings: S. cerevisiae cln2 rad14 strain, at 50.0 µM, stronger effect = higher value
Method in brief: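 The screen exposed genetically defined yeast (cln2 rad14) to test compounds and scored growth inhibition relative to vehicle-treated controls.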

[5] = NCI Yeast Anticancer Drug Screen. Data for the bub3 strain (AID 167); settings: S. cerevisiae bub3 mutant strain, at 50.0 µM, stronger effect = higher value
Method in brief: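 Whole-cell yeast assay. The mutant strain was incubated with compounds, and growth inhibition was determined by comparison with vehicle-treated cells.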

[6] = NCI Yeast Anticancer Drug Screen. Data for the mlh1 rad18 strain (AID 175); settings: S. cerevisiae mlh1 rad18 strain growth inhibition; at 50.0 µM; stronger effect = higher value
Method in brief: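 Compound-treated yeast growth, normalised to vehicle controls. Strain bears defined DNA repair mutations.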

Measured: growth inhibition

CCCCN(CCCC)c1c([N+](=O)[O-])c(=O)nc2ccccn12
inactive: [1] 21.1% | [2] -3.35% | [3] 5.7% | [4] 11.7% | [5] 11.2% | [6] 37.9%

Cn1c(=Nc2ccc(Cl)cc2)sc2ccccc21
inactive: [1] -8.65% | [2] -31.2% | [3] -21.4% | [4] -36.9% | [5] 1.2% | [6] -21.9%

COC(=O)CCCCCCCCC(C)C(C)=O (stereo unspecified)
inactive: [1] -34.8% | [2] -29.8% | [3] -16.4% | [4] -12.5% | [5] -45.3% | [6] -32.5%

O=C(OCCO)c1ccc(O)c(O)c1
inactive: [1] 14.6% | [2] -4.65% | [3] 3.1% | [4] -25.8% | [5] -6.1% | [6] 7.55%

C=CC12COC(=O)CC1CCC(=O)C2 (stereo unspecified)
inactive: [1] 4.75% | [2] -10.2% | [3] -14.2% | [4] -19.4% | [5] 13.4% | [6] -5.4%

Cc1cc2nc(CC(C(F)(F)F)C(F)(F)F)oc2cc1C
inactive: [1] -21% | [2] -13.4% | [3] -13.2% | [4] -4.85% | [5] -14.4% | [6] 34.9%

CC(=O)C1C(=O)OC2C3C=CC(C3)C2C1=O (stereo unspecified)
inactive: [1] 14.9% | [2] 21.1% | [3] 0.9% | [4] -4.7% | [5] 20.1% | [6] 42.6%

CC[O-].CC[O-].O=C([CH-]C(=O)c1ccccc1)CCCCCCCCC(=O)[CH-]C(=O)c1ccccc1.[Ti+4]
inactive: [1] -37.5% | [2] -22.3% | [3] 5.1% | [4] 13.2% | [5] 2.85% | [6] 0.5%

c1ccc(-c2nsc3ccccc23)cc1
inactive: [1] 14.3% | [2] -6.35% | [3] -8.25% | [4] -31.1% | [5] -14.8% | [6] 5.75%

CSc1ccc(C)c(/C=N/Nc2ccc([N+](=O)[O-])cc2[N+](=O)[O-])c1
inactive: [1] 7.05% | [2] 26.9% | [3] 18.4% | [4] -13.6% | [5] 0.5% | [6] 3.25%

NCC(=O)Nc1ccc(Cl)cc1C(=O)c1ccc[nH]1
inactive: [1] 1.4% | [2] -16% | [3] -27.6% | [4] -42.4% | [5] -53.5% | [6] 0.85%

COc1ccc(C(=O)c2ccccc2)c(O)c1OC
inactive: [1] -12.9% | [2] -5.95% | [3] -2.35% | [4] -0.75% | [5] 45.8% | [6] 10.3%

OC/C(Cc1cccc(O)c1)=C(/CO)Cc1cccc(O)c1
inactive: [1] 5.5% | [2] 7.3% | [3] 6.7% | [4] 3.45% | [5] 10.4% | [6] 8.8%

CCCCCCCCCC(C)(O)C(N)=O (stereo unspecified)
inactive: [1] 15.1% | [2] -6.15% | [3] 13.2% | [4] -21.6% | [5] -5.65% | [6] 9.65%

Cc1cc(C(=O)CSC(=S)SC(C)(C)C)ccc1Cl
inactive: [1] 9.3% | [2] -30.1% | [3] -5.85% | [4] 4.45% | [5] -17.9% | [6] -5.2%

Cc1nn(-c2ccccc2)c(=O)n2c1nc1ccccc12
inactive: [1] -2% | [2] -9.5% | [3] 20.9% | [4] -43.1% | [5] 26.8% | [6] 11.9%

CCNc1ccc(N=Nc2ccc(-c3ccc(N=Nc4ccc(NCC)c5ccccc45)c(OC)c3)cc2OC)c2ccccc12
inactive: [1] -1.15% | [2] 18.1% | [3] 5.55% | [4] 23.3% | [5] 26.9% | [6] 36%

CCOC(=O)C1=C2c3ccc4cc(OC)ccc4c3CCC2(C)C(=O)C1 (stereo unspecified)
inactive: [1] -19.1% | [2] 15.5% | [3] -2.55% | [4] -21.1% | [5] -11.2% | [6] -21.1%

CN1CCC(CO)CC1
inactive: [1] -12.8% | [2] -2.7% | [3] -2.65% | [4] 9.05% | [5] 11.8% | [6] -8.4%

COC(=O)c1c2c(cc3c1CC1(Cc4cc5c(c(C(C)=O)c4C1)CCC5)C3)CCC2 (stereo unspecified)
inactive: [1] -34.1% | [2] -15.5% | [3] -63.8% | [4] -4.1% | [5] -20.7% | [6] -41.5%

COc1cc2c(cc1C/C=C/c1ccccc1)OCO2
inactive: [1] -11.4% | [2] -15.9% | [3] -0.9% | [4] -9.5% | [5] 17.1% | [6] -6.4%
